We go through 105 compounds from PubChem BioAssay AID590 (National Center for Advancing Translational Sciences (NCATS), 2007).

Out of some 59,000 compounds screened, about 6,500 (11%) were called active. About 15% were inconclusive and are not listed. No stated cut-off is given here; in the data, active means max dye-equivalent concentration above about 10 nM; inconclusive means mostly about 1.1 nM to 9.6 nM; inactive means weaker than that. The entries come from a sample that favours actives as a whole.

The test in a line: qHTS Assay for Spectroscopic Profiling in A350 Spectral Region. The conditions noted are these: Compound autofluorescence, 340/450 nm, Alexa 350 dye-equivalents; active compounds read high. On the technique in general: In qHTS, concentration-response curves come from the screen itself.
In the case of `CCCn1c(SCC(=O)Nc2c(C)cccc2C)nnc1C(C)C`, the max dye-equivalent concentration result is “inactive”. On to `CCOC(=O)N1CCN(C(=O)C2CCN(S(C)(=O)=O)CC2)CC1`, for which the max dye-equivalent concentration result was “inactive”. For `COC(=O)c1ccccc1NC(=O)C1CCN(S(=O)(=O)c2cc(OC)ccc2OC)CC1` the value was “inactive”; for `CCN(CC)S(=O)(=O)c1ccc2[nH]cc(C(=O)NCCc3ccccc3)c(=O)c2c1`, “inactive”; for `COc1ccccc1N1CCN(C(=O)CN(Cc2ccc(Cl)cc2)S(C)(=O)=O)CC1`, “inactive”. In the case of `O=c1c(-c2ccc(F)cc2)nc2cnc(N3CCOCC3)nc2n1-c1ccccc1`, the max dye-equivalent concentration is 29 nM (active). Under `Nc1ccc2c3c(cccc13)C(=O)NC2=O` stands “inactive”. Under `COc1ccc(Oc2ncc3nc(C)c(=O)n(-c4ccccc4)c3n2)cc1` stands “inactive”; under `Cc1cccc(-c2noc(-c3ccc(F)cc3)n2)c1`, “inactive”. In the case of `COc1ccc(CN(C(=O)c2cccs2)c2nccs2)cc1OC`, the max dye-equivalent concentration result is “inactive”. As for `CCc1nnc(NC(=O)CSc2nnc(Cc3ccccc3)n2-c2ccc(OC)cc2)s1`, the max dye-equivalent concentration result is “inactive”. For `C=CCn1c(SCC(=O)Nc2nc3ccccc3s2)nnc1-c1ccccc1O` the value was “inactive”; for `O=C1C2(c3ccccc3)CN(CCCO)CC1(c1ccccc1)CN(CCCO)C2`, “inactive”; for `CCOC(=O)c1c(N)c(C#N)nn1-c1ccccc1C(=O)OC`, “inactive”.

Regarding `CCOc1ccccc1C1C(C(=O)OC)=CN(C)C=C1C(=O)OC`, the max dye-equivalent concentration is 13000 nM (active). In the case of `Cc1ccc2nc(NCCCNC(=O)c3cnccn3)c(C#N)cc2c1`, the max dye-equivalent concentration is 220 nM (active). For `CC(C)C(=O)Nc1cccc(C(=O)Nc2ccc3c(c2)OCO3)c1`, the max dye-equivalent concentration result was “inactive”. For `COc1cccc(NC(=O)C2CCCN2C(=O)OCc2ccccc2)c1` (stereo not given) the value was “inactive”. Under `Cc1nc2ccccc2c(=O)n1CCCn1ccnc1` stands “inactive”; under `Cc1ccsc1CNn1cnnc1SCc1ccccc1F`, “inactive”. With `CC(Nc1nc(N2CCCC2)nc2ccccc12)c1ccccc1` (stereo not given), the max dye-equivalent concentration is 170 nM (active). For `COc1ccccc1NC(=O)CSc1nnc(Cn2nnc(-c3ccccc3)n2)n1-c1ccccc1` the value was “inactive”; for `COc1ccc(C(=O)Nc2ccc(S(=O)(=O)Nc3onc(C)c3C)cc2)cc1OC`, “inactive”; for `O=C(O)[C@@H](O)Cc1ccccn1`, “inactive”. Under `Cc1nc2cnc(N3CCN(C)CC3)nc2n(C[C@H]2CCCO2)c1=O` stands 59 nM (active); under `Cc1cccc(C)c1NC(=O)N1CC=C(n2c(=O)[nH]c3ccccc32)CC1`, “inactive”. For `CCC(C(=O)NC1CCCC1)N(C(=O)c1snc(C(N)=O)c1N)c1ccc2c(c1)OCCO2` (stereo not given) the value was “inactive”. Take `Cc1cc(C)cc(NC(=O)C2CCN(c3nc(C)cc(C)n3)CC2)c1`: the max dye-equivalent concentration entry is “inactive”. Turning to `CCCOC(=O)Cc1c(O)c2ccccc2[nH]c1=O`, the max dye-equivalent concentration entry is “inactive”. For `CCOC(=O)CSc1nc2c(c(=O)n(Cc3ccccc3Cl)c(=O)n2C)n1C` the value was “inactive”; for `CSc1cccc(NC(=O)CSc2ccccc2)c1`, “inactive”.

Turning to `COc1ccc(CCNC(=O)CSc2nnc(-c3cccc(F)c3)o2)cc1OC`, the max dye-equivalent concentration result is “inactive”. Under `CC(C)C(c1nnnn1CCc1ccccc1)N1CCN(C(=O)c2ccco2)CC1` (stereo not given) stands “inactive”; under `O=C(O)C1CCN(c2ncnc3ccc(-c4ccccc4C(F)(F)F)cc23)CC1`, “inactive”. As to `Cn1c(=O)cc(OCCCC(=O)N2CCN(c3ccccn3)CC2)c2ccccc21`, the max dye-equivalent concentration result is “inactive”. `Cc1cc(NC(=O)COC(=O)c2ccc(F)c(S(=O)(=O)N3CCOCC3)c2)no1`: the max dye-equivalent concentration result was “inactive”. Under `NC(=O)COc1ccc2c3c(c(=O)oc2c1)CCCCC3` stands 29 nM (active); under `Cc1nc2c(c(=O)n1Cc1ccco1)c1nc3ccccc3nc1n2Cc1ccccc1`, 110 nM (active). Take `CC1=C2C(=O)OC(c3ccoc3)C2(C)CCC1` (stereo not given): the max dye-equivalent concentration entry was “inactive”. For `CCc1nnc(NC(=O)c2c(O)c3c([nH]c2=O)CCCC3)s1` the value was “inactive”. In the case of `CC1(C)CCCC2=C1CC1C(=O)N(c3ccccc3)C(=O)C1C2` (stereo not given), the max dye-equivalent concentration entry is “inactive”. For the compound `CCCOC(=O)C1=C(C)NC2=C(C(=O)C(C(=O)OC)C(C)C2)C1c1ccc(N(C)C)cc1` (stereo not given), the max dye-equivalent concentration was 22 nM (active).

On to `Cc1ccc(O)c(NC(=O)COc2cc(C)ccc2C)c1`, for which the max dye-equivalent concentration result was “inactive”.

As for `CN(C)c1nc2n(c(=O)n1)CCO2`, the max dye-equivalent concentration entry is “inactive”. Under `Cc1ccc(NC(=O)CN2CCC3(O)CCCCC3C2c2ccc3c(c2)OCO3)c(C)c1` (stereo not given) stands “inactive”; under `Cc1ccnc(N2CCCC(C(=O)Nc3cc(F)ccc3C)C2)n1` (stereo not given), “inactive”; under `CCOC(=O)c1[nH]c2ccc(OC)cc2c1NC(=O)N1CCOCC1`, 44 nM (active). Under `COC(=O)N1CN(C(=O)OC)CN(C(=O)OC)C1` stands “inactive”; under `c1ccc2c(CNn3cnnc3)cccc2c1`, “inactive”; under `Cc1ccc2c(C(=O)CN3CCCC3)c(C)[nH]c2c1`, “inactive”. For `N#CNC1=NCN(CCc2ccccc2)CN1` the value was “inactive”; for `CCOC(=O)CCc1c(C)c(C#N)c2[nH]c3ccccc3n2c1=O`, 5400 nM (active). For the compound `Cc1cc(C(=O)CC#N)c(C)n1CC(F)(F)F`, the max dye-equivalent concentration entry was “inactive”. For `N#CC1=C(N)C(C#N)(C#N)[C@H](c2ccsc2)[C@H]2COCC=C12` the value was 17 nM (active); for `COc1cc(-c2nnc(Cn3cc(C(F)(F)F)ccc3=O)o2)cc(OC)c1OC`, “inactive”. On to `COc1ccc(C(=O)N2CCC3(CCCN(C(c4ccccc4)c4ccccc4)C3)CC2)cc1`, for which the max dye-equivalent concentration entry was “inactive”. Under `Cc1ccc(CN2C(=O)CCC2C(=O)NCCCN2CCCCC2C)cc1` (stereo not given) stands “inactive”; under `CC(C)OC(=O)C(C#N)c1nc2ccccc2nc1N1CCN(Cc2ccc3c(c2)OCO3)CC1` (stereo not given), 120 nM (active).

Take `Cc1c(-c2nn(C)c(=O)c3ccccc23)oc2ccc(F)cc2c1=O`: the max dye-equivalent concentration entry was “inactive”. On to `O=C(OCCN1CCOCC1)C1(c2ccccc2)CCCCC1`, for which the max dye-equivalent concentration result was “inactive”. Under `O=C(NCc1ccco1)c1cnn2c(C(F)(F)F)cc(-c3ccco3)nc12` stands 300 nM (active); under `c1ccc2[nH]c(NCCN3CCOCC3)nc2c1`, “inactive”. Under `O=C(NCc1ccccn1)Nc1ccc(F)cc1` stands “inactive”. Regarding `COc1ccc(OCCCON2C(=O)c3ccccc3C2=O)cc1`, the max dye-equivalent concentration result was “inactive”. For `O=C(c1c(Cl)nc2sccn12)N1CCCc2ccccc21` the value was “inactive”. On to `COc1ccc(-c2nc(-c3ccccc3)no2)c(OC)c1`, for which the max dye-equivalent concentration result is “inactive”.

On to `CCOCC(=O)Nc1sc2c(c1C(=O)OCC)CCCC2`, for which the max dye-equivalent concentration result is “inactive”.

Regarding `O=C1CSC(=O)N1CCOCCN1C(=O)CSC1=O`, the max dye-equivalent concentration result was “inactive”.

With `Cc1ccc(S(=O)(=O)N2CCN(C(=O)CCC(=O)NC3CCCc4ccccc43)CC2)cc1` (stereo not given), the max dye-equivalent concentration result is “inactive”. Consider `CS(=O)(=O)N1CCC[C@@]2(CCN(c3ccncc3)C2)C1`, for which the max dye-equivalent concentration entry is “inactive”. Under `Cc1cc(C)c2c(n1)nn1c(-n3ccnc3)cc(C)nc21` stands 260 nM (active); under `CCN(CC)C(=O)CSc1nnc(-c2cccc(OC)c2)o1`, “inactive”; under `CN1C(=O)C[C@H](c2ccccc2)C1=O`, “inactive”. Under `O=C1CN(C(=O)COC(=O)C2CC(=O)N(Cc3ccco3)C2)c2ccccc2N1` (stereo not given) stands “inactive”; under `COc1ccccc1N=C1SC(C)CN1C(=O)C1CCC1` (stereo not given), “inactive”; under `COc1ccc(NC(=O)N2CC3(CCN(C(=O)c4cccn4C)CC3)C2)cc1`, “inactive”. For `C=CCSC1=C(C#N)C(c2cc(Br)c(O)c(OC)c2)CC(=O)N1` (stereo not given) the value was “inactive”; for `COc1cccc(-c2nc(Nc3ccncc3)c3ccccc3n2)c1`, “inactive”; for `CCOCCCNC(=O)c1c[nH]c2cc(C)ccc2c1=O`, “inactive”. For the compound `Cn1c(=O)n(C)c2cc(C(=O)Nc3ccc4c(c3)OCO4)ccc21`, the max dye-equivalent concentration entry was “inactive”. Under `CCOc1ccccc1NC(=O)CCc1ccc(C)o1` stands “inactive”. Regarding `CCOc1ccc2[nH]c(=O)c(CN(Cc3nnnn3CCc3ccccc3)CC3CCCO3)cc2c1` (stereo not given), the max dye-equivalent concentration is 76 nM (active). For `O=c1[nH]c(-c2cccs2)nc2ccccc12`, the max dye-equivalent concentration entry is “inactive”. For `CC(=O)N1CCN(CCN=CC2=C(O)CC(C)(C)CC2=O)CC1` the value was “inactive”; for `O=C(Cn1c(=O)n(Cc2ccco2)c(=O)c2ccccc21)NCC1CCCO1` (stereo not given), “inactive”; for `Cn1c(SCC(=O)OC2CCCCC2)nnc1-c1ccc(S(=O)(=O)N2CCCC2)cc1`, “inactive”.

As for `CCCC(CCC(=O)OC)(C(=O)OCC)c1csc(N)n1` (stereo not given), the max dye-equivalent concentration result was “inactive”. Under `COc1ccc(S(=O)(=O)N2CCCC2)c(C)c1C` stands “inactive”; under `O=C(Cn1cc(C(=O)c2cccs2)c2ccccc21)NCc1cccs1`, 25 nM (active). With `CCOC(=O)c1c(NC(=O)CCC(=O)NCc2ccco2)sc2c1CCCC2`, the max dye-equivalent concentration entry was “inactive”.

On to `O=C(c1cccs1)N1CCC(c2nc3ccccc3s2)CC1`, for which the max dye-equivalent concentration result was “inactive”.

Turning to `COc1ccc(-c2nc3cnc(OC)nc3n(Cc3ccc(F)cc3)c2=O)cc1`, the max dye-equivalent concentration is 12 nM (active). For `CCN(c1ccccc1)S(=O)(=O)c1cccc(C(=O)O)c1`, the max dye-equivalent concentration entry was “inactive”. Turning to `Cc1cc(=O)cc(C)[nH]1`, the max dye-equivalent concentration entry was “inactive”. For `CN(C)CCCNc1c2c(c(C#N)c3nc4ccccc4n13)CCC2` the value was 94 nM (active). For `Cn1c(=O)c2c(nc(CN3CCOCC3)n2Cc2ccccc2)n(C)c1=O` the value was “inactive”; for `CCC(CC)C(=O)Nc1cccc(C(=O)N2CCCC2)c1`, “inactive”; for `Cc1ccc(-c2ccc(=O)n(CC(=O)NCCCN3CCCCC3)n2)cc1`, “inactive”. Under `CCOC(=O)C1CCN(C(=O)CSc2cc(=O)n(C)c3ccccc23)CC1` stands “inactive”; under `CC(C)(C)c1cc(C(=O)NCc2cccnc2)ccn1`, “inactive”. On to `COc1ccccc1N1CCN(C(=O)CSc2nnc(-c3ccoc3C)o2)CC1`, for which the max dye-equivalent concentration entry is “inactive”.

Consider `COc1ccccc1C(=O)n1nc(-c2ccccc2)nc1N`, for which the max dye-equivalent concentration entry was “inactive”. For `CCc1c(C)nc(N2CCN(Cc3ccccc3)CC2)[nH]c1=O`, the max dye-equivalent concentration entry is “inactive”. Consider `COc1cc(C2C3C(=O)N(c4ccccc4)C(=O)C3ON2c2ccccc2)ccc1O` (stereo not given), for which the max dye-equivalent concentration result is “inactive”. For `C=CCn1c(=O)c2ccccc2n2c(SCC(=O)N3CCCc4ccccc43)nnc12` the value was “inactive”.
